Experimental findings from PubChem BioAssay (NCATS) are described below.

Inconclusive results are not listed. Calls of active or inactive are those of the source. Unless noted, the call rests on the fitted dose curve; in most records, active means well fitted curve in the direction sought with a large enough effect; inconclusive means small, poorly fitted or top-dose-only effect, or another doubt; inactive means no such curve, though single readings can be large; an effect the other way counts as inactive or inconclusive. Some results are limits rather than exact numbers.

The target in test [1] is Lysosomal acid glucosylceramidase (Homo sapiens) (UniProt P04062). Nature of the test: Glucocerebrosidase-p2 (AID 348; in the data active means potency below about 10 µM; further: potency means the concentration at half of the fitted maximal effect). The note with it: purified GBA, blue fluorogenic substrate, 40 min. In a few lines: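 Normal human glucocerebrosidase (0.2 nM) with blue fluorogenic substrate (80 uM final) in citrate/phosphate pH 5.9 with 10mM sodium taurocholate, 0.01% tween-20; 40 min RT, NaOH/glycine stop; fluorescence Ex 365/Em 440; AC50 from a titration from 0.6 nM upwards.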
Sequence of Lysosomal acid glucosylceramidase (Homo sapiens) (P04062 whole entry, looked up): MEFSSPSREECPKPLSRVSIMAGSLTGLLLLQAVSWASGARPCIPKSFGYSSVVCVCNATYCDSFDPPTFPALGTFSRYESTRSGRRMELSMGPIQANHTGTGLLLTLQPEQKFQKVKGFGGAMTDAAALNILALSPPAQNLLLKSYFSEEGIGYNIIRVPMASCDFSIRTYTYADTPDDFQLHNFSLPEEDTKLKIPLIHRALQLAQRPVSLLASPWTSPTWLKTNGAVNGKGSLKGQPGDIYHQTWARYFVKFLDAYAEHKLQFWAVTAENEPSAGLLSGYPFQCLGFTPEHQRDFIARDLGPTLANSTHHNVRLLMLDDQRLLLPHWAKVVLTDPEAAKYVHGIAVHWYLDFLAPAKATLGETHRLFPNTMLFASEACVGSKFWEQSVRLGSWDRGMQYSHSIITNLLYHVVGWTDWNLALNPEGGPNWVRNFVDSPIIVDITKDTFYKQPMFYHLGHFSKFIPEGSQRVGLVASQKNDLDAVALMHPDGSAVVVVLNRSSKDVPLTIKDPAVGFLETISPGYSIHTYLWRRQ

The nature of test [2]: AP1 Signaling Pathway (AID 357; active means well fitted curve in either direction with a large enough effect, not every such curve was filed as active; further: on the % scale 0 is the no-effect control and ±100 the full control effect). The note with it: ME-180 AP-1-bla reporter, EGF-induced, beta-lactamase ratio, 5 h; at 7.69 µM (top of the series) unless noted. In a few lines:
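ME-180 cells with beta-lactamase reporter under AP-1 response element, stimulated with EC50 EGF; compounds tested in titration series, 5 h at 37 °C. CCF4 substrate added 2.5 h at room temperature; 460/530 nm emission ratio gave %activity and AC50.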

In test [3] the target is Cytochrome P450 1A2 (Homo sapiens) (UniProt P05177). Nature of the test: p450-cyp1a2 (AID 410; calls by dose curve; further: potency means the concentration at half of the fitted maximal effect). Conditions: recombinant CYP1A2, luciferin-ME demethylation, luminescence; series mostly up to 57 µM. The procedure, abridged:
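Read-out is luminescence from luciferin produced by CYP1A2 demethylation of Luciferin-ME (100uM, at Km). Detection reagent stopped the 60 min NADPH-dependent reaction; signals were normalized to 57 uM furafylline.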

A short description of test [4]: NFAT Signaling Pathway (AID 444; active means well fitted curve in either direction with a large enough effect, not every such curve was filed as active;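 further: carbachol stimulus at about its EC50 of 1 µM final; on the % scale 0 is the no-effect control and ±100 the full control effect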). The note with it: Jurkat NFAT-bla M1, carbachol, beta-lactamase ratio, 5 h; at 7.69 µM (top of the series) unless noted. In a few lines:
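Jurkat cells carrying an NFAT-driven β-lactamase reporter and co-transfected muscarinic M1 receptor were treated with compound plus carbachol (1 uM final, an EC50 level) for 5 h at 37 °C. CCF4 loading followed for 1 h at RT; 460/530 nm ratio gave %activity.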

Test [5] can be described thus: Stat Signaling Pathway (AID 446; active means well fitted curve in either direction with a large enough effect, not every such curve was filed as active;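 further: ME-180 cervical cancer cells given 40 pM IL-6 alongside compound; SIE-controlled beta-lactamase reporter measured as 460/530 nm FRET emission ratio; on the % scale 0 is the no-effect control and ±100 the full control effect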). The note with it: ME-180 SIE beta-lactamase reporter, IL-6 stimulated, 5 h; at 7.69 µM (top of the series) unless noted. The procedure, abridged:
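Compound effects on IL-6-induced STAT reporter activity were measured in ME-180 cells. After overnight culture, cells were co-treated with 40 pM IL-6 for 5 hrs before beta-lactamase substrate loading at room temperature.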

Test [6] has as its target Glucocorticoid receptor (Homo sapiens) (UniProt P04150). Nature of the test: GR-GFP Redistribution (AID 450;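 active means compounds whose dose series gives a full or clear partial fitted curve of increased nuclear translocation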; further: potency means the concentration at half of the fitted maximal effect). The note with it: U2OS GR-GFP nuclear translocation, laser cytometry, 2 h.
The target is the same in test [7]. The test can be described thus: GR-EFC Redistribution (AID 451; calls by dose curve; further: potency means the concentration at half of the fitted maximal effect). Conditions: CHO-K1 GR-EFC translocation, beta-gal luminescence, 2 h. The procedure, abridged:
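CHO-K1 cells stably expressing nuclear-localized β-gal enzyme acceptor and GR fused C-terminally to the enzyme donor fragment; ligand-driven nuclear translocation restores β-gal by complementation. Compounds titrated up to 46 uM final, 2 h at 37 °C; luminescence read.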

Test [8] concerns the target Mitogen-activated protein kinase 10 (Mus musculus) (UniProt Q61831). The test can be described thus: JNK3 AlphaScreen Assay (AID 530; active means well fitted curve in either direction with a large enough effect, not every such curve was filed as active;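 further: kinase came from lysate of stimulated human HepG2 cells; signal reports phosphorylation of biotinylated GST-cJun 1-79 at Ser73 with 10 µM ATP; on the % scale 0 is the no-effect control and ±100 the full control effect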). Conditions: JNK3 lysate, c-Jun phosphorylation; series mostly up to 57.1 µM. In a few lines:
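Biotinylated GST-cJun(1-79) served as substrate for JNK3 in HepG2 lysates stimulated with IL-1beta and TNF-alpha. ATP was 10 uM final, pH 7.6. Ser73 phosphorylation was quantified by AlphaScreen (680 nm excitation).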
On the technique in general: Bead proximity is the source of the signal in Alpha formats.

For test [9], the target named is 3',5'-cyclic-AMP phosphodiesterase 4B (Homo sapiens) (UniProt Q07343). Nature of the test: qHTS Assay for Inhibitors of PDE-IV (AID 607; active means well fitted activation curve with a large enough effect in the main read-out, with a control signal flat, not every such curve was filed as active; further: % of control where 0% means no effect). Conditions: HEK293 ACTOne CNG channel cells, membrane potential fluorescence; series mostly up to 22.9 µM. The procedure, abridged: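 ACTOne HEK293 cells carry a modified cAMP-gated CNG channel and express endogenous PDE4; plated 1000 cells/well, compounds up to 22.9 uM final. Membrane-potential dye fluorescence (ex 535/em 590) was read; parental cells received 10 uM forskolin + 100 uM RO 20-1724.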
Sequence of 3',5'-cyclic-AMP phosphodiesterase 4B (Homo sapiens) (Q07343 whole entry, looked up): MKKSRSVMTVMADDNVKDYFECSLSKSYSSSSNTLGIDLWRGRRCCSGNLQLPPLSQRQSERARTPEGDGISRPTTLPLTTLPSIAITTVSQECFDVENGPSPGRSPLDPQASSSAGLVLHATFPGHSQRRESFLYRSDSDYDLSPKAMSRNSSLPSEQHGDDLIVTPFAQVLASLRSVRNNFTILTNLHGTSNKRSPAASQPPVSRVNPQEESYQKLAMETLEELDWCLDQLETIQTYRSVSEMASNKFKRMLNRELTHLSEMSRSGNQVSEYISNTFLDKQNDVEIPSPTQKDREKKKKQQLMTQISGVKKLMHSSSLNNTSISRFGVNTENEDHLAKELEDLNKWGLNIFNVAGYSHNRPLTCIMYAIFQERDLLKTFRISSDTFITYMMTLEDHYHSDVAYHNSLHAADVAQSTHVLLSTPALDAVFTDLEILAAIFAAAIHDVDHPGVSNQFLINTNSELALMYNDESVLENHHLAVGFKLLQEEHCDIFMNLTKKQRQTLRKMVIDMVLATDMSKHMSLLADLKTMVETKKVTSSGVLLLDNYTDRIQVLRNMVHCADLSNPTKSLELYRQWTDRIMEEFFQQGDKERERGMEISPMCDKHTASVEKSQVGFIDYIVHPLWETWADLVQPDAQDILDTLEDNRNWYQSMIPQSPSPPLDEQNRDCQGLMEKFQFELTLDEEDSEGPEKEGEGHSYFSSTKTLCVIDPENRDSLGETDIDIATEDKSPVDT

Test [10] can be described thus: qHTS Assay for Lipid Storage Modulators (AID 1519; calls by dose curve). The note with it: Drosophila S3 cells, BODIPY lipid droplet/cell ratio, laser cytometry, cells loaded with oleic acid; for activity change, negative = inhibition: at 57.5 µM (top of the series). In a few lines: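 Cells seeded at 5,000 per well were treated with compounds over a concentration series and loaded with oleic acid (400 uM, as added). Lipid droplet fluorescence (488 nm excitation, 500-530 nm channel) was read by laser-scanning cytometry and normalized to 20 uM Triacsin C.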

Test [11] has as its target Dual specificity protein kinase CLK4 (Homo sapiens) (UniProt Q9HAZ1). Nature of the test: qHTS Assay for Inhibitors of CDC-like Kinase 4 (ADP-FP Assay) (AID 1795).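 Further: recombinant human CLK4 phosphorylating RS repeat peptide at 1 µM ATP; on the % scale 0 is the no-effect control and ±100 the full control effect; nearly all actives have a fitted effect of over 60% in size.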 Conditions: Transcreener ADP fluorescence polarization; series mostly up to 50 µM. The procedure, abridged:
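Kinase activity was followed as ADP output, converted from fluorescence polarization with a calibration curve. Reactions ran one hour at low ATP (1 uM) with RS peptide substrate.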
On the technique in general: In qHTS, concentration-response curves come from the screen itself.

The target in test [12] is Ubiquitin carboxyl-terminal hydrolase 1 (Homo sapiens) (UniProt O94782). Nature of the test: Inhibitors of USP1/UAF1: Pilot qHTS (AID 504865).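 Further: rhodamine fluorescence freed from ubiquitin-rhodamine substrate followed over time; top concentration of the series differs between compounds; on the % scale 0 is the no-effect control and ±100 the full control effect; nearly all actives have a fitted effect of over 35% in size.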 The note with it: purified USP1/UAF1, Ub-rhodamine cleavage fluorescence; series mostly up to 54.9 µM. The procedure, abridged: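 Enzyme-free wells gave the negative control, while test wells held 1nM USP1/UAF1 preincubated with compound for 15 min at room temperature. Ub-Rho at 150nM final started the reaction, and fluorescence at 480/540 nm was recorded kinetically.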
Sequence of Ubiquitin carboxyl-terminal hydrolase 1 (Homo sapiens) (O94782 whole entry, looked up): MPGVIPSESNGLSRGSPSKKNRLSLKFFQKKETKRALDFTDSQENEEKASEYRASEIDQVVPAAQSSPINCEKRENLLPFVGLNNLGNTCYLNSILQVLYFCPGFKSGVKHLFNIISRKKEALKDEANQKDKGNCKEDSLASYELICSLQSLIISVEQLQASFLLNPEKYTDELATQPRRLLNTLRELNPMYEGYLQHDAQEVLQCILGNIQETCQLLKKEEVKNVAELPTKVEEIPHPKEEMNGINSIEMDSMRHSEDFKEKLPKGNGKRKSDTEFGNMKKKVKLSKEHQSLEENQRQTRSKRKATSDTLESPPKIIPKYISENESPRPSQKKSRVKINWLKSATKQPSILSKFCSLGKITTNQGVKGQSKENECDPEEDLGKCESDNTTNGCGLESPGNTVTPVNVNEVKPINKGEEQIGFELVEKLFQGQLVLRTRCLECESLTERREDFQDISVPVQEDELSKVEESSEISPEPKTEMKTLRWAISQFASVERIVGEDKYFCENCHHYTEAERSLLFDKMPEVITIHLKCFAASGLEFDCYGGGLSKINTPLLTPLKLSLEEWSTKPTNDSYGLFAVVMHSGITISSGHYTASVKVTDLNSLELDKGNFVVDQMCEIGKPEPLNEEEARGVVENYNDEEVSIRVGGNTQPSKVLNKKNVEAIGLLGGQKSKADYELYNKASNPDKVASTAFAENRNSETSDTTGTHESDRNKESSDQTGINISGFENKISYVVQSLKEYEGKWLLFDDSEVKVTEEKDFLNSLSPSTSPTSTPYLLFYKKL

Test [13] is described as follows: Primary qHTS for small molecule stabilizers of the endoplasmic reticulum resident proteome: Secreted ER Calcium Modulated Protein (SERCaMP) assay (AID 1508630). Further: on the % scale 0 is the no-effect control and ±100 the full control effect. The note with it: SH-SY5Y GLuc-SERCaMP (Gaussia luciferase released on ER calcium loss) secretion, thapsigargin, luminescence; series mostly up to 38.4 µM. In a few lines:
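The SH-SY5Y reporter protocol was run at 3 concentrations up to 38.3 uM (primary) or 11 concentrations (follow-up): 16 h compound, 100 nM thapsigargin for 4 h, then extracellular luciferase luminescence.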

For test [14], the target named is Cytochrome P450 3A4 (Homo sapiens) (UniProt P08684). Nature of the test: qHTS Assay for Activators of Cytochrome P450 3A4 (AID 885). Further: nearly all actives have a fitted effect of over 65% in size. Conditions: recombinant CYP3A4, Luciferin-PPXE luminescence, 60 min; series mostly up to 57.1 µM. The procedure, abridged:
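CYP3A4 activity: Luciferin-PPXE O-dealkylation, 25uM substrate, 200mM KPO4, RT throughout. Read-out is luciferase luminescence; higher values reflect activation.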

Test [15] can be described thus: qHTS Assay for Identification of Small Molecule Agonists for Hypoxia Response Element Signaling Pathway (AID 914; active means well fitted activation curve with a large enough effect in the signal ratio, with a control signal flat, not every such curve was filed as active; the % refers to the signal ratio; further: potency means the concentration at half of the fitted maximal effect). Conditions: ME-180 (cervical carcinoma) HRE-bla reporter, beta-lactamase ratio, CoCl2, 17 h; activation: stronger effect = higher value. In a few lines:
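Compounds in a titration series were added to ME-180 reporter cells alongside an EC50 level of CoCl2. After 17 hours, beta-lactamase activity was read as the 460nm/530nm emission ratio of CCF4, giving AC50 values.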

Setting [16] is: measured here: cell count channel max response.
[17] abbreviates: measured here: lipid channel max response.

Sequence of Glucocorticoid receptor (Homo sapiens) (P04150 whole entry, looked up): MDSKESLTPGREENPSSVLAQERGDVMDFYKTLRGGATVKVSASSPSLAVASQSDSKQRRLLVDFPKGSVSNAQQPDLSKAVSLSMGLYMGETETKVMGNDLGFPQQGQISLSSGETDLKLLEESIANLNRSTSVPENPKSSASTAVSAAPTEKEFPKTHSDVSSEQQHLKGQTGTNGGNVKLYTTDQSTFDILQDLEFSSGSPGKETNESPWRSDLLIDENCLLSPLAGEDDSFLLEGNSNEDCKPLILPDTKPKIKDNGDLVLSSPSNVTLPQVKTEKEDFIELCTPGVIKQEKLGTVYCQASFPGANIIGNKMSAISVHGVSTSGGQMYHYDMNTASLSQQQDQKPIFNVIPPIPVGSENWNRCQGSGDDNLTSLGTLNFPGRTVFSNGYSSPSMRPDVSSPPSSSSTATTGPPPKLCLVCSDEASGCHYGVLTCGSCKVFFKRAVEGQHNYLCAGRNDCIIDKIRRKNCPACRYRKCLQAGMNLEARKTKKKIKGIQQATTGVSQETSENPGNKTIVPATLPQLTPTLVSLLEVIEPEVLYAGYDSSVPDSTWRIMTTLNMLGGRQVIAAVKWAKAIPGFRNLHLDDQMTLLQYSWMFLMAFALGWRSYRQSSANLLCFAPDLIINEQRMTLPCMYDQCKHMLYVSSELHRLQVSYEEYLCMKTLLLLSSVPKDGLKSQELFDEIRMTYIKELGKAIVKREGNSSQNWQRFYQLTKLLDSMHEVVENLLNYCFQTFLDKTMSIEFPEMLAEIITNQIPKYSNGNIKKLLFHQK
Sequence of Cytochrome P450 3A4 (Homo sapiens) (P08684 whole entry, looked up): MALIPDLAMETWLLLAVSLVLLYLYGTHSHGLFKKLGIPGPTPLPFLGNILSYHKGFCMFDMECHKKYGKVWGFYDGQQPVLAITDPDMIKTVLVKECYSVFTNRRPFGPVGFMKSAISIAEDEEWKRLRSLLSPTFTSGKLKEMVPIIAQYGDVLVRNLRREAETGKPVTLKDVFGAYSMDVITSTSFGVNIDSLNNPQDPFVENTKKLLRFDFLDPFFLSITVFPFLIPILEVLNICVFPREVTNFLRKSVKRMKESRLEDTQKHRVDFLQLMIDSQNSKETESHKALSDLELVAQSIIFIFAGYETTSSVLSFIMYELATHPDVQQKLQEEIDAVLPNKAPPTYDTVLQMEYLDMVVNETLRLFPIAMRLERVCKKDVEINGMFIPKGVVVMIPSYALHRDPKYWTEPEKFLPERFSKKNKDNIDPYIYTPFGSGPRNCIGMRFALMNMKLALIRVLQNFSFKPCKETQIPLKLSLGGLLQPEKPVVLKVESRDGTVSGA
Sequence of Dual specificity protein kinase CLK4 (Homo sapiens) (Q9HAZ1 whole entry, looked up): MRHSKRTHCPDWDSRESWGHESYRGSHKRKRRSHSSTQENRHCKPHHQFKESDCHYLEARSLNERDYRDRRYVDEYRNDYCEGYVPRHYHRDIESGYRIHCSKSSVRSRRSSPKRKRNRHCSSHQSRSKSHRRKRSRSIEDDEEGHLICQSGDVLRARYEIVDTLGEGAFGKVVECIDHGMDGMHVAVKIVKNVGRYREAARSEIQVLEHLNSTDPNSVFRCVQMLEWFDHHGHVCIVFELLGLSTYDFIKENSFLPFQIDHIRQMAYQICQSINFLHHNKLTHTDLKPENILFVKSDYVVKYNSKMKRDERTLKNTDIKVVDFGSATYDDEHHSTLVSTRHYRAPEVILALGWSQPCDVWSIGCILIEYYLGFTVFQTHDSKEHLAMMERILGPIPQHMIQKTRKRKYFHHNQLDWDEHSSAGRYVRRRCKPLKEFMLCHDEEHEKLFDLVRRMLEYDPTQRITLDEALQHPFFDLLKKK
Sequence of Cytochrome P450 1A2 (Homo sapiens) (P05177 whole entry, looked up): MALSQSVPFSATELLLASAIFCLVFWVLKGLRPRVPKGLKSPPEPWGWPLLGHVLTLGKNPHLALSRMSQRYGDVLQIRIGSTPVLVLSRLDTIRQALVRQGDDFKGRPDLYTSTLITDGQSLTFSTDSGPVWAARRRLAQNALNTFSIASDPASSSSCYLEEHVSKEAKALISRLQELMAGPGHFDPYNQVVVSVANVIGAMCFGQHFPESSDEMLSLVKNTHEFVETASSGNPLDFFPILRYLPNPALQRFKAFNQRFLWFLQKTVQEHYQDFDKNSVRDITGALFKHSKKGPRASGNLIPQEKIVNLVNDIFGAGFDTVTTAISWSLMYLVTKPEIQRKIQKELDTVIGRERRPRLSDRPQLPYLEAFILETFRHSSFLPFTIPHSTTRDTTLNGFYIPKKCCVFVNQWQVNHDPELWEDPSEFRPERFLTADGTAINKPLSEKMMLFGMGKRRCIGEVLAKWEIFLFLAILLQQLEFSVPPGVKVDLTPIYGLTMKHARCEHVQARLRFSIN

As for `O=c1cnc2cnc(N3CCOCC3)nc2n1C1CC1`, the Potency is > 11.4 µM (inactive) in [1], 6.31 µM (active) in [3], > 9.22 µM (inactive) in [6] and > 46 µM (inactive) in test [7]. In addition, the activity change, negative = inhibition is 18.1% (inactive) in test [2], -1.07% (inactive) in [4] and 1.43% (inactive) in test [10]. In addition, in test [5], the activity, negative = inhibition was -6.14% (inactive). The call in test [8] was inactive. For the same compound, the Potency entry in test [9], in test [11], in test [12] and in [13] was “inactive” throughout. The max response in test [10] (setting [16]) was 8.4%; in test [10] (setting [17]), 8.8%.
Take `COc1ccc(Oc2ncc3ncc(=O)n(C)c3n2)cc1`: the Potency in [1] is > 11.4 µM (inactive); in test [3] it was 3.98 µM (active); in [6], > 9.22 µM (inactive); in [7] it was > 46 µM (inactive). Further, the activity change, negative = inhibition was -12.2% (inactive) in [2], -6.92% (inactive) in [4] and 5.63% (inactive) in test [10]. The activity, negative = inhibition in test [5] is -7.6% (inactive). Moreover, the outcome in test [8] was inactive. The Potency result in test [9], in test [14], in test [11], in [12] and in [13] was “inactive” each time. For the same compound, the values for the max response in test [10] (setting [16]) and in test [10] (setting [17]) were 9.26% and 14.1%, respectively.
As for `O=c1c(-c2cc(F)cc(F)c2)nc2cnc(N3CCNCC3)nc2n1C1CC1`, the Potency was > 11.4 µM (inactive) in [1]; 3.16 µM (active) in [3]; > 9.22 µM (inactive) in [6]; > 46 µM (inactive) in [7]; 2.51 µM (active) in test [15]. Also, the outcome in test [8] was inactive. The Potency entry in test [9], in test [14], in [11], in [12] and in test [13] was “inactive” throughout. Moreover, the activity change, negative = inhibition in test [10] was 2.24% (inactive). Besides, the max response in test [10] (setting [16]) was 4.49%; in [10] (setting [17]), 4.55%.
For the compound `COc1cccc(Cn2c(=O)cnc3cnc(Oc4ccccc4)nc32)c1`, the results for the Potency in test [1], in test [6] and in test [7] were > 11.4 µM (inactive), > 9.22 µM (inactive) and > 46 µM (inactive), respectively. The activity change, negative = inhibition in test [2] is -13.9% (inactive); in test [4], -0.253% (inactive); in test [10] it was -0.165% (inactive). Also, in [5], the activity, negative = inhibition is -14.7% (inactive). In addition, in test [8], the call was inactive. The max response is 3.98% in test [10] (setting [16]) and 3.52% in [10] (setting [17]). Moreover, the Potency result in [11], in test [12] and in test [13] was “inactive” each time.
`COc1cccc(Nc2ncc3nc(-c4cn(C)c5ccccc45)c(=O)n(CCC#N)c3n2)c1`: the Potency in test [1] is > 11.4 µM (inactive); in [3], 20 µM (active); in [6] it was > 9.22 µM (inactive); in test [7], > 46 µM (inactive). Moreover, the figures for the activity change, negative = inhibition in [2], in test [4] and in test [10] were -25.6% (inactive), -5.99% (inactive) and 2.44% (inactive), respectively. Further, the activity, negative = inhibition in test [5] is -9.25% (inactive). In test [8], the call was inactive. Further, the Potency result in test [9], in test [14], in [11], in [12] and in test [13] was “inactive” throughout. For the same compound, the max response was 27% in test [10] (setting [16]) and 27.4% in [10] (setting [17]).
Turning to `COc1ccc(CNc2cc(-c3cccc(C#N)c3)ncn2)c(OC)c1`, the Potency in test [1] was > 11.4 µM (inactive); in test [6], > 46 µM (inactive); in [7], > 46 µM (inactive). The activity change, negative = inhibition is -14.7% (inactive) in test [2] and 7.91% (inactive) in [10]. For the same compound, the activity, negative = inhibition in test [5] was -2.42% (inactive). Besides, in test [8], the outcome was inactive. The max response in test [10] (setting [16]) worked out at 18.5%; in [10] (setting [17]) it was 23.9%. The Potency entry in [11], in test [12] and in test [13] was “inactive” each time.
